Shown is part of a subset that was picked to be rich in hits.
T cruzi growth-1 = T. cruzi proliferation inhibition. AID 624255. inhibition, % at 8.34 µM. 77,000 compounds, 5.9% hits. T. cruzi beta-gal in NIH3T3, GalScreen luminescence, 90 h;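 active means mean inhibition above about 93%, with at least 55% of replicates each passing it, limit read from the data, passing the limit was not always enough; inconclusive means only one of those two conditions holds; inactive means neither condition holds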
C diff growth = blocks growth of Clostridium difficile; growth activity, negative = inhibition, % at 16 µg/mL (by protocol); Clostridium difficile clinical isolate growth, OD600, 24 h; hits give low values; 86,000 compounds, 0.25% hits;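 active means mean growth activity at or below -80% and every replicate also at or below -80%; inconclusive means mean at or below -80% but some replicate above -80%; inactive means mean growth activity above -80%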;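 further: 0% = DMSO wells and -100% = levofloxacin 16 µg/mL wells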
T cruzi growth-2 = inhibitors of T. cruzi proliferation; 5,600 compounds, 72% hits; T. cruzi beta-gal in NIH3T3, GalScreen luminescence, 90 h; shares compounds with T cruzi growth-1; inhibition, % at 8.35 µM;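 active means mean replicate inhibition above about 95% and at least 55% of replicates individually reaching it, limit read from the data; inconclusive means only one of the two criteria is met; inactive means neither criterion is met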
T cruzi growth-3 = Trypanosoma cruzi proliferation inhibition. 5,600 compounds, 21% hits. inhibition, % at 2.09 µM. T. cruzi beta-gal in NIH3T3, GalScreen luminescence, 90 h. shares compounds with T cruzi growth-1;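 active means mean inhibition above about 95%, with at least 55% of replicates also reaching it, limit read from the data; inconclusive means meets just one of the two conditions; inactive means meets neither condition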;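 further: plate controls were neutral control median for no effect and positive control median for full effect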
NIH3T3 tox = kills mouse NIH/3T3 fibroblasts; shares compounds with T cruzi growth-1; NIH/3T3 viability, CellTiter-Glo ATP luminescence, 90 h; cytotoxicity (signal decrease), % at 8.35 µM; 5,600 compounds, 14% hits;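 active means mean signal decrease across replicates above about 35% based on untreated-well scatter, with enough replicates individually passing, limit read from the data; inconclusive means no rule stated though some were filed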;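 further: 0% = median of neutral control wells and 100% = median of positive control wells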
3T3 cytotox 2 = cytotoxicity in mouse NIH/3T3 fibroblasts. 5,600 compounds, 56% hits. AID 651744. inhibition, % at 24.9 µM. shares compounds with T cruzi growth-1. NIH/3T3 viability, CellTiter-Glo ATP luminescence, 90 h;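 active means mean loss of cell viability signal at or above a set limit, and enough replicates individually reaching it; inconclusive means meets only the mean limit or only the replicate share; inactive means meets neither condition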;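 further: 0% = median of neutral control wells and 100% = median of positive control wells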
* marks the source's active call; other numbers are inactive results; ? = inconclusive; . = no result shown; ! = not active in a repeat.

SMILES	T cruzi growth-1	C diff growth	T cruzi growth-2	T cruzi growth-3	NIH3T3 tox	3T3 cytotox 2
C[C@@H]1CN([C@@H](C)CO)C(=O)Cc2cc(NC(=O)Nc3ccc(F)cc3)ccc2O[C@@H]1CN(C)Cc1ccc(-c2ccccc2)cc1	91	5	.	.	.	.
C[C@@H]1CN([C@H](C)CO)C(=O)c2cc(-c3cccc(F)c3)cnc2O[C@@H]1CN(C)Cc1ccccc1	44	8	.	.	.	.
C[C@H]1CN([C@@H](C)CO)S(=O)(=O)c2ccc(C#CCN(C)C)cc2O[C@H]1CN(C)S(=O)(=O)c1cccc(F)c1	.	1	.	.	.	.
CN1c2ccc(-c3cccc(C#N)c3)cc2[C@@H]2[C@@H](CCN2S(=O)(=O)c2ccc(F)cc2)[C@@H]1CO	105*	3	94	78	45*	22
CCC(=O)N1CC2(CCN(C(=O)Nc3c(C)noc3C)CC2)c2c([nH]c3cc(OC)ccc23)[C@@H]1CO	.	4	.	.	.	.
CCCNC(=O)[C@@H]1[C@@H](CO)[C@@H]2Cn3c(ccc(-c4cccc(F)c4)c3=O)[C@H]1N2Cc1ccccc1F	.	-12	.	.	.	.
COc1ccc(NC(=O)N2CCCCN3[C@H](CO)[C@@H](c4ccc(-c5ccccc5F)cc4)[C@H]3C2)cc1	48	8	.	.	.	.
C[C@@H]1CN([C@H](C)CO)C(=O)c2cc(C#Cc3ccccc3)cnc2O[C@H]1CN(C)CC1CCOCC1	32	5	.	.	.	.
COc1ccc(NC(=O)N(C)C[C@H]2OCCCC[C@@H](C)Oc3ccc(N(C)C)cc3C(=O)N([C@H](C)CO)C[C@@H]2C)cc1	105*!	-3	53	11	21	34*
C[C@@H]1CN([C@@H](C)CO)C(=O)c2cc(NC(=O)Nc3ccc(F)cc3)ccc2O[C@H]1CN(C)Cc1ccc(Oc2ccccc2)cc1	94	19	.	.	.	.
C[C@H](CO)N1C[C@H](C)[C@H](CN(C)C(=O)c2ccc3c(c2)OCO3)Oc2cc(/C=C/c3ccccc3)ccc2S1(=O)=O	106*	1	104*	92	19	27*
C[C@H](CO)N1C[C@H](C)[C@H](CN(C)Cc2ccc(F)cc2)Oc2cc(C#Cc3ccccn3)ccc2S1(=O)=O	124*	0	109*	93	-28	9
O=C(C[C@H]1C[C@@H]2c3cc(NC(=O)C4CCOCC4)ccc3O[C@@H]2[C@H](CO)O1)NCCN1CCCCC1	171*	-8	75	10	13	-1
C[C@@H]1CCCCO[C@@H](CN(C)S(=O)(=O)c2ccccc2)[C@H](C)CN([C@@H](C)CO)C(=O)c2cc(NS(=O)(=O)c3ccc(Cl)cc3)ccc2O1	116*	-8	101*	78	-6	-6
Cc1ccccc1S(=O)(=O)N1CCCCN2[C@H](CO)[C@@H](c3ccc(-c4cncnc4)cc3)[C@H]2C1	73	2	.	.	.	.
Cc1ccc(-c2ccc3c(c2)O[C@H](CN(C)Cc2cccnc2)[C@@H](C)CN([C@@H](C)CO)S3(=O)=O)cc1	119*	-3	106*	97*	50*	105*
CCC(=O)N1[C@@H]2Cn3c(ccc(-c4cccnc4)c3=O)[C@H]1[C@@H](C(=O)NC1CCC1)[C@@H]2CO	-20	-3	.	.	.	.
COc1ccc(CN(C)C[C@H]2OCCCC[C@H](C)Oc3ccc(NC(=O)Nc4ccc(C(F)(F)F)cc4)cc3C(=O)N([C@@H](C)CO)C[C@@H]2C)cc1	53	9	.	.	.	.
N#C[C@@H]1[C@@H](c2ccccc2)[C@@H](CO)N1S(=O)(=O)c1ccc(-c2ccccc2)cc1	103*	18	100*	26	17	20
CNC[C@H]1Oc2ccc(NS(=O)(=O)c3cn(C)cn3)cc2CC(=O)N([C@H](C)CO)C[C@@H]1C	-7	-10	.	.	.	.
C[C@@H]1CN([C@H](C)CO)C(=O)Cc2cc(NC(=O)C3CC3)ccc2O[C@H]1CN(C)Cc1ccc(-c2ccccc2)cc1	16	0	.	.	.	.
Cc1ccc(S(=O)(=O)N2CC[C@@H]3[C@@H](CO)Nc4ccc(C#Cc5cccc(F)c5)cc4[C@@H]32)cc1	99*	8	101*	108*	39*	57*
CCCNC(=O)C[C@H]1CC[C@@H]2[C@H](COC[C@H](O)CN2C(=O)Nc2ccccc2OC)O1	-120	.	.	.	.	.
CC(C)c1ccc(NC(=O)C[C@H]2CC[C@H]3[C@@H](COc4ccc(NC(=O)Nc5ccc(F)c(F)c5)cc4C(=O)N3C)O2)cc1	100*	15	103*	78	21	?
COc1cccc(NC(=O)N(C)C[C@H]2Oc3cc(C#Cc4ccccc4)ccc3S(=O)(=O)N([C@H](C)CO)C[C@H]2C)c1	85*	12	100*	114*	5	5
SMILES	T cruzi growth-1	C diff growth	T cruzi growth-2	T cruzi growth-3	NIH3T3 tox	3T3 cytotox 2
CNC(=O)C[C@@H]1CC[C@@H]2[C@H](COc3ccc(NC(=O)c4cnccn4)cc3C(=O)N2C)O1	-18	-5	.	.	.	.
C[C@@H]1CN([C@H](C)CO)S(=O)(=O)c2ccc(C3=CCCCC3)cc2O[C@@H]1CN(C)C(=O)Cc1ccccc1	103	9	.	.	.	.
COCC(=O)N(C)C[C@H]1Oc2cc(C#CCN(C)C)ccc2S(=O)(=O)N([C@H](C)CO)C[C@H]1C	0	-2	.	.	.	.
COc1ccc2c3c([nH]c2c1)[C@@H](CO)N(C(=O)Nc1ccc(F)cc1)CC31CN(Cc2nccs2)C1	.	-10	.	.	.	.
O=C(N[C@H]1CC[C@@H](CCn2cc(-c3cccnc3)nn2)O[C@@H]1CO)c1ccccc1F	-28	.	.	.	.	.
COc1ccc(S(=O)(=O)Nc2ccc3c(c2)C(=O)N([C@H](C)CO)C[C@@H](C)[C@H](CN(C)S(=O)(=O)c2ccc(OC)cc2)OCCCC[C@@H](C)O3)cc1	?	4	102*	63	18	12
CNC[C@@H]1Oc2cc(C#Cc3ccccc3)ccc2S(=O)(=O)N([C@H](C)CO)C[C@H]1C	.	24	.	.	.	.
COc1cccc(C#Cc2ccc3c(c2)O[C@@H](CN(C)C(C)=O)[C@H](C)CN([C@@H](C)CO)S3(=O)=O)c1	?	-12	107*	30	?	35*
CN1c2ccc(-c3ccccc3)cc2[C@@H]2[C@@H](CCN2C(=O)Cc2ccccn2)[C@@H]1CO	99*	-11	105*	58	-8	-6
COc1cccc(S(=O)(=O)Nc2ccc3c(c2)OC[C@H](C)N(Cc2ccccc2F)C[C@@H](C)[C@H](OC)CN(C)C3=O)c1	23	.	.	.	.	.
CO[C@@H]1CN(C)C(=O)c2cc(NC(=O)C3CC3)ccc2OC[C@@H](C)N(C(=O)CN2CCOCC2)C[C@H]1C	34	.	.	.	.	.
C/C=C/c1ccc([C@@H]2[C@@H](CO)N(C(C)=O)[C@H]2CN(CC)C(=O)CN(C)C)cc1	-35	-5	.	.	.	.
C[C@@H]1CCCCO[C@@H](CN(C)S(=O)(=O)c2cccs2)[C@@H](C)CN([C@H](C)CO)C(=O)c2cc(NC(=O)NC3CCCCC3)ccc2O1	103*	7	34	2	6	39*

Bioassay records: PubChem BioAssay, Broad Institute
